Source: PubChem BioAssay AID1159580 (chemical genetic matrix, 2015)
Among all 5,500 compounds or so, about 2,000 (36%) were called active. About 18% were inconclusive and are not listed. No stated cut-off is given here; in the data, active means normalized growth mostly below about 0.91 (no sharp cut-off); inconclusive means no clear call, values can overlap the other calls; inactive means mostly above about 0.92. The list shows a part of the results.

Assay: chemical genetic growth profiling, strain panel (AID 1159580);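 further: tested at 20 µM; growth read once vehicle control cultures reached saturation at 30 °C; 1 = growth at the plate median or of vehicle wells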
Conditions: growth OD
[1] = S. cerevisiae deletion strains, locus YAL013W, strain DEP1, stronger effect = lower value
[2] = S. cerevisiae deletion strains, locus YBR229C, strain ROT2, stronger effect = lower value
[3] = S. cerevisiae deletion strains, locus YCL061C, strain MRC1, stronger effect = lower value
[4] = S. cerevisiae deletion strains, locus YDL101C, strain DUN1, stronger effect = lower value
[5] = S. cerevisiae deletion strains, locus YDR150W, strain NUM1, stronger effect = lower value
[6] = S. cerevisiae deletion strains, locus YEL061C, strain CIN8, stronger effect = lower value
[7] = S. cerevisiae deletion strains, locus YGR078C, strain PAC10, stronger effect = lower value
[8] = S. cerevisiae deletion strains, locus YGR229C, strain SMI1, stronger effect = lower value
[9] = S. cerevisiae deletion strains, locus YHR030C, strain SLT2, stronger effect = lower value
[10] = S. cerevisiae deletion strains, locus YHR087W, strain rtc3, stronger effect = lower value
[11] = S. cerevisiae deletion strains, locus YJL187C, strain SWE1, stronger effect = lower value
[12] = S. cerevisiae deletion strains, locus YJR043C, strain POL32, stronger effect = lower value
[13] = S. cerevisiae deletion strains, locus YJR075W, strain HOC1, stronger effect = lower value
[14] = S. cerevisiae deletion strains, locus YKL190W, strain CNB1, stronger effect = lower value
[15] = S. cerevisiae deletion strains, locus YLR039C, strain RIC1, stronger effect = lower value
[16] = S. cerevisiae deletion strains, locus YLR058C, strain SHM2 (second series), stronger effect = lower value
[17] = S. cerevisiae deletion strains, locus YLR085C, strain ARP6, stronger effect = lower value
[18] = S. cerevisiae deletion strains, locus YLR262C, strain YPT6, stronger effect = lower value
[19] = S. cerevisiae deletion strains, locus YML094W, strain GIM5, stronger effect = lower value
[20] = S. cerevisiae deletion strains, locus YMR219W, strain ESC1, stronger effect = lower value
[21] = S. cerevisiae deletion strains, locus YMR263W, strain SAP30, stronger effect = lower value
[22] = S. cerevisiae deletion strains, locus YNL153C, strain GIM3, stronger effect = lower value
[23] = S. cerevisiae deletion strains, locus YNL298W, strain CLA4 (second series), stronger effect = lower value
[24] = S. cerevisiae deletion strains, locus YNL322C, strain KRE1, stronger effect = lower value
[25] = S. cerevisiae deletion strains, locus YNR030W, strain Alg12, stronger effect = lower value
[26] = S. cerevisiae deletion strains, locus YPL055C, strain LGE1, stronger effect = lower value
[27] = S. cerevisiae deletion strains, locus YPL241C, strain CIN2, stronger effect = lower value
[28] = S. cerevisiae deletion strains, locus YPR135W, strain CTF4, stronger effect = lower value
[29] = S. cerevisiae deletion strains, locus YNL128W, strain TEP1, stronger effect = lower value

Measured: normalized growth

CCO/C=C1\SC(=S)N(CCc2ccccc2)C1=O
inactive: [1] 0.969 | [4] 0.973 | [5] 0.986 | [12] 0.961 | [19] 0.882 | [21] 0.962 | [22] 0.936 | [25] 0.929 | [26] 0.975 | [27] 0.969
active: [2] 0.898 | [3] 0.882 | [6] 0.66 | [7] 0.919 | [8] 0.893 | [9] 0.149 | [10] 0.847 | [11] 0.897 | [13] 0.843 | [14] 0.736 | [15] 0.166 | [16] 0.898 | [17] 0.181 | [18] 0.193 | [20] 0.906 | [23] 0.561 | [24] 0.926 | [28] 0.305

COc1ccc(OC)c(S(=O)(=O)Nc2ccc(C#N)cc2)c1
inactive: [1] 0.978 | [2] 1.01 | [4] 1 | [5] 0.998 | [6] 1.02 | [7] 1.02 | [8] 1 | [9] 1.01 | [10] 1.01 | [11] 1 | [12] 0.989 | [13] 1.01 | [14] 0.996 | [15] 0.993 | [16] 1 | [17] 1.04 | [18] 0.953 | [19] 1.03 | [20] 1 | [21] 0.997 | S. cerevisiae deletion strains, locus YMR307W, strain GAS1, stronger effect = lower value 1.05 | [22] 0.998 | [23] 1 | [24] 0.993 | [25] 1.02 | [26] 1.02 | [27] 1.02 | [28] 0.951

Cc1ccc(OS(=O)(=O)c2ccc(C#N)cc2)c(Br)c1
active: [9] 0.62 | [15] 0.712 | [18] 0.796 | [28] 0.628 | S. cerevisiae strains, strain wild type, stronger effect = lower value 0.907
inactive: [1] 0.954 | [2] 1 | [4] 0.954 | [5] 0.973 | [6] 0.934 | [7] 0.976 | [11] 1.02 | [12] 0.979 | [13] 0.953 | [16] 0.997 | [17] 0.784 | [19] 0.957 | [20] 0.985 | [21] 0.966 | [29] 0.969 | [22] 0.96 | [23] 0.881 | [24] 0.981 | [25] 0.918 | S. cerevisiae deletion strains, locus YOL006C, strain TOP1, stronger effect = lower value 0.765 | [26] 0.936 | [27] 0.927

COc1ccc(OC)c(S(=O)(=O)Oc2ccc(C#N)cc2)c1
inactive: [1] 0.997 | [2] 0.994 | [3] 1.02 | [4] 0.984 | S. cerevisiae deletion strains, locus YDL134C, strain PPH21, stronger effect = lower value 1.01 | [5] 0.98 | [6] 0.956 | [7] 0.994 | [8] 0.968 | [9] 0.937 | [10] 0.968 | [12] 0.981 | [13] 1 | [15] 1.09 | [16] 0.992 | [17] 0.93 | [18] 1.09 | [19] 0.981 | [20] 1.01 | [21] 0.992 | [29] 1 | [22] 0.977 | [23] 0.972 | [24] 1 | [25] 0.973 | [26] 0.961 | [27] 0.987 | [28] 0.924
